From PubChem BioAssay (NCATS)
Results filed as inconclusive are left out. Active and inactive are the calls of the source. Calls come from the whole dose curve; as a rule, active = well fitted inhibition curve with a large enough effect; inconclusive = small, poorly fitted or top-dose-only effect; inactive = no such curve, though single readings can be large or run the other way.

What follows are compounds tested against Rap guanine nucleotide exchange factor 4 (Homo sapiens) (UniProt Q8WZA2) (assay: Confirmatory qHTS for antagonist of cAMP-regulated guanine nucleotide exchange factor 4 (EPAC2) (AID 1645885; note: nearly all actives have a fitted effect of over 25% in size; note: potency is the fitted concentration of half-maximal effect)). Conditions: EPAC2 Rap1B-BODIPY-GDP exchange fluorescence, biochemical; series mostly up to 202 µM.
Chain of Rap guanine nucleotide exchange factor 4 (Homo sapiens) (Q8WZA2 whole entry, looked up): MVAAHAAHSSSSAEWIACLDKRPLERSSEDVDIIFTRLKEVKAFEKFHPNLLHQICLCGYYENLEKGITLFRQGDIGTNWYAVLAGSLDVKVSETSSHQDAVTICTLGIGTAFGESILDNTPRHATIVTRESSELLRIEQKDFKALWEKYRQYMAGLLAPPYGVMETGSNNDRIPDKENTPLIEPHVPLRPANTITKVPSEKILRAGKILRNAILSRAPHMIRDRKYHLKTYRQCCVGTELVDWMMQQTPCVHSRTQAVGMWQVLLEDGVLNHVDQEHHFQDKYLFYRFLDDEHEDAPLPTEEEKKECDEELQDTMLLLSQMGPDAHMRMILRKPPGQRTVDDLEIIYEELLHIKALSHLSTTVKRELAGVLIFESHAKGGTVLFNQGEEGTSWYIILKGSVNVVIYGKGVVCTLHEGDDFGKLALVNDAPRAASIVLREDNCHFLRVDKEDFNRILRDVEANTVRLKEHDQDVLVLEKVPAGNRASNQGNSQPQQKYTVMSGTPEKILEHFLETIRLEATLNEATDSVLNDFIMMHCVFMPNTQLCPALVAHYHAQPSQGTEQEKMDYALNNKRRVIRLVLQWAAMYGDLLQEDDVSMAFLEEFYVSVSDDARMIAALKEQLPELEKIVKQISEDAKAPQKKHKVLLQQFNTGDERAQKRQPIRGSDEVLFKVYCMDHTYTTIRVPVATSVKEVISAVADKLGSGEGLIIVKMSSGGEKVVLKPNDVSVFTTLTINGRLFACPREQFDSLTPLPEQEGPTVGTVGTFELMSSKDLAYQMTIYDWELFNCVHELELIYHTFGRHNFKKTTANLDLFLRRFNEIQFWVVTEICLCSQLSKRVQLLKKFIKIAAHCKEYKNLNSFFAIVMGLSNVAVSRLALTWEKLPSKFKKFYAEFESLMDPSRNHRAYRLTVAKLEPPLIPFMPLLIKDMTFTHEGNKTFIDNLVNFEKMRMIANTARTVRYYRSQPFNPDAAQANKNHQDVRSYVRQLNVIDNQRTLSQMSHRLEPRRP

Q: How did the Potency turn out when Nc1ccc2cc3ccc(N)cc3nc2c1 was run?
A: The Potency was “inactive”.

Q: For O=C(Nc1ccc(S(=O)(=O)N2CCOCC2)cc1)c1cc(Cl)ccc1NS(=O)(=O)c1ccc(Cl)s1, which Potency is on record?
A: Its Potency is 24.8 µM (active).

Q: Which Potency does the source give for CCC(=O)O[C@H]1[C@H](O[C@@H]2[C@@H](C)[C@H](O[C@H]3C[C@@](C)(OC)[C@@H](O)[C@H](C)O3)[C@@H](C)C(=O)O[C@H](CC)[C@@](C)(O)[C@H](O)[C@@H](C)C(=O)[C@H](C)C[C@@]2(C)O)O[C@H](C)C[C@@H]1N(C)C here?
A: Its Potency is 17.5 µM (active).

Q: COC(=O)C1=C(C)NC(COC(N)=O)=C(C(=O)OC(C)C)C1c1cccc(Cl)c1Cl (centres undefined) was tested. Which Potency did it give?
A: The Potency was 44.1 µM (active).

Q: Nc1cccc2c(N)cccc12 was tested. Which Potency did it give?
A: Its Potency is “inactive”.

These compounds were tested against Catechol O-methyltransferase (Homo sapiens) (UniProt P21964) (assay: Confirmatory Screen for Target Class Profiling of Small Molecule Inhibitors of Methyltransferases (AID 1745852)). Conditions: MTase-Glo luminescence, SAH detection, recombinant enzyme; measured here: COMT max response; stronger effect = lower value.
Chain of Catechol O-methyltransferase (Homo sapiens) (P21964 whole entry, looked up): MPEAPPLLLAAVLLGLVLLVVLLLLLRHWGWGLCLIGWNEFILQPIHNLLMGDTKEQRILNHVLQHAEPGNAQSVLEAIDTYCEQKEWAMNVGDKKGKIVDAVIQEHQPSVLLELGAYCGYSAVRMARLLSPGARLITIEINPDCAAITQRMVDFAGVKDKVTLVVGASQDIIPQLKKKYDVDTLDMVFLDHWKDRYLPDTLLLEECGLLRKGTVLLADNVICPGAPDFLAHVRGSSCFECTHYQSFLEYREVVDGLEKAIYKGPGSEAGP

Q: Which activity does the source give for Nc1c(NC/C=C\COc2cc(CN3CCCCC3)ccn2)c(=O)c1=O here?
A: The activity was -6.1%.

Q: C=CC[N+]1([C@H]2C[C@H]3[C@@H]4CC[C@H]5C[C@H](OC(C)=O)[C@@H](N6CCCCC6)C[C@]5(C)[C@H]4CC[C@]3(C)[C@H]2OC(=O)CC)CCCCC1 was tested. Which activity did it give?
A: Its activity is -2.74%.

Q: Which activity does the source give for O=C1NC2CCCCN2C12CCN(CCCN1c3ccccc3CCc3ccc(Cl)cc31)CC2 (centres undefined) here?
A: Its activity is -2.76%.

Q: CC(C)N(CCC(=O)c1ccc2ccccc2c1)Cc1ccccc1 was tested. Which activity did it give?
A: Its activity is 3.44%.
